Among all 5,500 compounds or so, about 2,000 (36%) were called active. Not shown: some 18% with an inconclusive outcome. No stated cut-off is given here; in the data, active means normalized growth mostly below about 0.91 (no sharp cut-off); inconclusive means no clear call, values can overlap the other calls; inactive means mostly above about 0.92. The list shows a part of the results.
Assay: chemical genetic growth profiling, strain panel (AID 1159580);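 further: tested at 20 µM; growth read once vehicle control cultures reached saturation at 30 °C; 1 = growth at the plate median or of vehicle wells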
Settings: S. cerevisiae deletion strains, growth OD

Measured: normalized growth

Cn1cnc(CCN)c1
inactive: locus YAL013W, strain DEP1, stronger effect = lower value 1.01 | locus YAL040C, strain CLN3, stronger effect = lower value 0.999 | locus YCL061C, strain MRC1 (second series), stronger effect = lower value 0.995 | locus YDR363W, strain ESC2, stronger effect = lower value 0.979 | locus YER002W, strain NOP16, stronger effect = lower value 0.98 | locus YGR078C, strain PAC10, stronger effect = lower value 1.01 | locus YGR229C, strain SMI1, stronger effect = lower value 1.01 | locus YJR075W, strain HOC1, stronger effect = lower value 1.01 | locus YMR263W, strain SAP30, stronger effect = lower value 1 | locus YNL153C, strain GIM3, stronger effect = lower value 1 | locus YNL175C, strain NOP13, stronger effect = lower value 0.986 | locus YNL197C, strain WHI3, stronger effect = lower value 0.992 | locus YNL224C, strain SQS1, stronger effect = lower value 0.983 | locus YNL322C, strain KRE1, stronger effect = lower value 1.01 | locus YOR083W, strain WHI5 (second series), stronger effect = lower value 0.99
